Test results: the supplement of paper PMC10849652
Targets with a hit are over-represented here; the source holds about 8,800 in all. About 0.5% of all pairs of compound and target were hits.

Legend:
Assay in all cases: log2 fold change, soluble protein after heating vs DMSO (PISA); higher = thermal stabilisation; K562 lysate, 10 uM; active = over 0.2 and 3.5 SD of the protein, either way, in both replicates (recomputed)
[1] = compound: C1=CC=C(C=C1)[C@H](COC2=CC3=C(C=C2)NC(=O)N3)NC(=O)C4=CC=CN(C4=O)CC5=CC(=C(C=C5)F)F
How it was run: (§1)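 Following dounce homogenisation of K562 pellets in PBS pH 7.4 with 1 mM MgCl2, crude extract at 1 mg/mL protein was incubated for 30 min with 10 μM compound. Aliquots were then heated for 3 min over 48°C-58°C and pooled, NP-40 was added to 0.5% at 4°C, and soluble protein was recovered as the supernatant at 21,000xg for 90 min. Channel-sum-equalised TMTpro 16plex LC-MS/MS quantified this protein. Each value, from duplicates, is a log-two fold change in thermal stability relative to solvent controls.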

[2] = compound: CC1=C(SC2=C1C(=N[C@H](C3=NN=C(N32)C)CC(=O)N)C4=CC=C(C=C4)Cl)C
How it was run: as §1

[3] = compound: CC1=C2C(=CC=C1)N=C(N(C2=O)C3=CC=CC=C3C)CN4C=NC5=C(N=CN=C54)N
How it was run: as §1

[4] = compound: Cc1sc2c(c1C)C(c1ccc(Cl)cc1)=N[C@@H](CC(=O)OC(C)(C)C)c1nnc(C)n1-2
How it was run: as §1

[5] = compound: c1ccc([C@@H]2C[C@H]2NC2CCNCC2)cc1
How it was run: as §1

Measured: log2 fold change

NUDT4 isoform 2 (UniProt Q9NZJ9)
Sequence of UniProt Q9NZJ9 (Q9NZJ9 whole entry, looked up): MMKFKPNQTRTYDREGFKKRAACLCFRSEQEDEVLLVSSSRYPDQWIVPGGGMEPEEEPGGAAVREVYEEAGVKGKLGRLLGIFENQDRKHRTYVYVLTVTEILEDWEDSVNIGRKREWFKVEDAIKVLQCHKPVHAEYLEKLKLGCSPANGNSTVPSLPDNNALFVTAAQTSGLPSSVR
inactive: [1] 0.009 | [2] -0.011 | [3] 0.01 | [4] 0.067 | [5] -0.026

NFATC4 isoform 2 (UniProt Q14934)
inactive: [1] -0.077 | [2] 0.015 | [3] 0 | [4] -0.112 | [5] -0.197

NLRP2 (UniProt Q9NX02)
inactive: [1] -0.01 | [2] -0.027 | [3] -0.015 | [4] 0.03 | [5] 0.093

NUP210 (UniProt Q8TEM1)
Sequence of UniProt Q8TEM1 (Q8TEM1 whole entry, looked up): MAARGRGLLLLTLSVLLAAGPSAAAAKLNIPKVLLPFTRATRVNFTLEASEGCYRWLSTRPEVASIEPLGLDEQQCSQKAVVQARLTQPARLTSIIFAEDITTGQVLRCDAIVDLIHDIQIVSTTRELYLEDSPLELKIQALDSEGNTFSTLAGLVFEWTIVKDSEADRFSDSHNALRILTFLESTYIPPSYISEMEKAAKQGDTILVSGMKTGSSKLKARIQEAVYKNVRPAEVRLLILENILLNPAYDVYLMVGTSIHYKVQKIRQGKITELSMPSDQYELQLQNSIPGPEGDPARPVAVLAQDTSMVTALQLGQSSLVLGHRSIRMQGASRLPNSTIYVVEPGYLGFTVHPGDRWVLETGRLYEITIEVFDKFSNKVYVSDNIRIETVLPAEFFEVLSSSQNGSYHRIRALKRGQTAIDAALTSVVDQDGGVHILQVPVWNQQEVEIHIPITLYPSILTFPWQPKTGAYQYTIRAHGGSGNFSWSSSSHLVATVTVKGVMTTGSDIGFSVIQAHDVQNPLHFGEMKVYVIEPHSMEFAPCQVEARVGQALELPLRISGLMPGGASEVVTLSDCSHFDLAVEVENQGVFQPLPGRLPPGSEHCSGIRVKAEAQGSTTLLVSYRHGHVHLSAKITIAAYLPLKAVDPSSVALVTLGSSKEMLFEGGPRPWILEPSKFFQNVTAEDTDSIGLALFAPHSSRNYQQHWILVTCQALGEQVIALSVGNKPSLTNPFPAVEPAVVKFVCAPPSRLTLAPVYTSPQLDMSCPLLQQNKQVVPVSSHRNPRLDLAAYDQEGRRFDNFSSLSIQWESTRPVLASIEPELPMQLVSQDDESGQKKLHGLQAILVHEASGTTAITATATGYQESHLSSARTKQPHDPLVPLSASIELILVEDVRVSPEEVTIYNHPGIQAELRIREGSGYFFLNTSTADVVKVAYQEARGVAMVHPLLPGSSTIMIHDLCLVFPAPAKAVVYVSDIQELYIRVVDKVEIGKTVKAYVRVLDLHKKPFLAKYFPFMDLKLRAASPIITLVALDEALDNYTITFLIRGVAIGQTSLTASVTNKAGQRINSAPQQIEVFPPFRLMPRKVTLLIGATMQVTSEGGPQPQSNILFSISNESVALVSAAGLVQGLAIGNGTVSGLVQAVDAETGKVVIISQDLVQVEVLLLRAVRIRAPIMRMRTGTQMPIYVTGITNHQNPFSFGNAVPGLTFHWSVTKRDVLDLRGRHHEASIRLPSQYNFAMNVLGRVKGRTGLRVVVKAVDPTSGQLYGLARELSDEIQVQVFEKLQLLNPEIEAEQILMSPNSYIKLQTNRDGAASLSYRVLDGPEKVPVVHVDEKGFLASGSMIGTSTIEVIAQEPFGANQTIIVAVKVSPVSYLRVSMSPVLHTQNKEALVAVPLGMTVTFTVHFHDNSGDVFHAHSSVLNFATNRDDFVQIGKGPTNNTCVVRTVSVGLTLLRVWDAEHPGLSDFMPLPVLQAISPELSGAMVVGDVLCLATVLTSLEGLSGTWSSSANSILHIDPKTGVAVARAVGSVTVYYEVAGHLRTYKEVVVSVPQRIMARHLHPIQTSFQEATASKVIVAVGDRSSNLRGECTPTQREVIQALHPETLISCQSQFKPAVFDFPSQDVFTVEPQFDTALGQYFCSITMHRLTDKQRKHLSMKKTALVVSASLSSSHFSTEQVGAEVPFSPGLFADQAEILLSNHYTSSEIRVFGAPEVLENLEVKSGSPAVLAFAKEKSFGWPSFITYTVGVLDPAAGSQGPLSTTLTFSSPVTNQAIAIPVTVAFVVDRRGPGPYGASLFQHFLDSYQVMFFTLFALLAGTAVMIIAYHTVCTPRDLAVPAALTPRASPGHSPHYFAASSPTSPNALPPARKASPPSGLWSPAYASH
inactive: [1] -0.101 | [2] 0.07 | [3] 0.016 | [4] 0.04 | [5] 0.028

PAN2 isoform 2 (UniProt Q504Q3)
Sequence of UniProt Q504Q3 (Q504Q3 whole entry, looked up): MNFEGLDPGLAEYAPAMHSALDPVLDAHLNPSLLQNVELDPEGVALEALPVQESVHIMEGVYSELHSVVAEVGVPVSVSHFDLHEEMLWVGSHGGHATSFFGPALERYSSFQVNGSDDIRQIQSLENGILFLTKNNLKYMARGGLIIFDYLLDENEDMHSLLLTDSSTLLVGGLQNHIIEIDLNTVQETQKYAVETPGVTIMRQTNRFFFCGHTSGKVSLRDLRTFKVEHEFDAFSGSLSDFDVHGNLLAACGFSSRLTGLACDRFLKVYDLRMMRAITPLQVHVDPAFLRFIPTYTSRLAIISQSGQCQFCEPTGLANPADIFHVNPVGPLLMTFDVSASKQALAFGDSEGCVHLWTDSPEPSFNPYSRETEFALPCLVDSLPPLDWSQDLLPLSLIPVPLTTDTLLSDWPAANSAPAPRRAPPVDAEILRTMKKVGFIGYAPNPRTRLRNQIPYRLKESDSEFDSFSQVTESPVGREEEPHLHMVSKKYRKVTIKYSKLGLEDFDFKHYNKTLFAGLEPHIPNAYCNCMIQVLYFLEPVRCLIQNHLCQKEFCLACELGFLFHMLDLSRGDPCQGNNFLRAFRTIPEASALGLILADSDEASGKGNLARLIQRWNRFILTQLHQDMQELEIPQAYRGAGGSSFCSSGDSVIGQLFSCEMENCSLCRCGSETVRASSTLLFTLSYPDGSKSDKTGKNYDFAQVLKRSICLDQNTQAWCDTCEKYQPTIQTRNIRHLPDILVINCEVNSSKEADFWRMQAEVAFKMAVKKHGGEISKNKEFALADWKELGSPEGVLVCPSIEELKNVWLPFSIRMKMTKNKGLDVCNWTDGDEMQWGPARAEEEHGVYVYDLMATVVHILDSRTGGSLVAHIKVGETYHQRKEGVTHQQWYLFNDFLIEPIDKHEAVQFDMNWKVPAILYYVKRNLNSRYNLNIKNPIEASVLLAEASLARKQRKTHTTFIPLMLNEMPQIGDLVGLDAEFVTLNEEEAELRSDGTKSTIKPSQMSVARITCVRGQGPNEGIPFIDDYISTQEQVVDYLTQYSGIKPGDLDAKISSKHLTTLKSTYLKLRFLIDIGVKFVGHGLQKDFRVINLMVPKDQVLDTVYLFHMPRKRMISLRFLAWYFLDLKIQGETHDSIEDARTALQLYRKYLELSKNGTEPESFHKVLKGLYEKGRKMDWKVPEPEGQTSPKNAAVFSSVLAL
inactive: [1] -0.108 | [2] 0.086 | [3] -0.004 | [4] -0.044 | [5] 0.007

NIPSNAP3A (UniProt Q9UFN0)
Sequence of UniProt Q9UFN0 (Q9UFN0 whole entry, looked up): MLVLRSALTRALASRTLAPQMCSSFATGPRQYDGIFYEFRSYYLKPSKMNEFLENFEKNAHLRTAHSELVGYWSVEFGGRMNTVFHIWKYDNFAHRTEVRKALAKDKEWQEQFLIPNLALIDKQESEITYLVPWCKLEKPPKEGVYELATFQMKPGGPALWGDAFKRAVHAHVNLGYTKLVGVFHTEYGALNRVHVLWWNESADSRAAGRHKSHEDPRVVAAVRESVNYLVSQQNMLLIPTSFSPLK
active: [5] 0.322
inactive: [1] 0.083 | [2] -0.037 | [3] -0.013 | [4] -0.036

MTOR (UniProt P42345)
inactive: [1] -0.022 | [2] 0.004 | [3] 0.013 | [4] 0.014 | [5] 0.029

NEBL isoform 2 (UniProt O76041)
Sequence of UniProt O76041 (O76041 whole entry, looked up): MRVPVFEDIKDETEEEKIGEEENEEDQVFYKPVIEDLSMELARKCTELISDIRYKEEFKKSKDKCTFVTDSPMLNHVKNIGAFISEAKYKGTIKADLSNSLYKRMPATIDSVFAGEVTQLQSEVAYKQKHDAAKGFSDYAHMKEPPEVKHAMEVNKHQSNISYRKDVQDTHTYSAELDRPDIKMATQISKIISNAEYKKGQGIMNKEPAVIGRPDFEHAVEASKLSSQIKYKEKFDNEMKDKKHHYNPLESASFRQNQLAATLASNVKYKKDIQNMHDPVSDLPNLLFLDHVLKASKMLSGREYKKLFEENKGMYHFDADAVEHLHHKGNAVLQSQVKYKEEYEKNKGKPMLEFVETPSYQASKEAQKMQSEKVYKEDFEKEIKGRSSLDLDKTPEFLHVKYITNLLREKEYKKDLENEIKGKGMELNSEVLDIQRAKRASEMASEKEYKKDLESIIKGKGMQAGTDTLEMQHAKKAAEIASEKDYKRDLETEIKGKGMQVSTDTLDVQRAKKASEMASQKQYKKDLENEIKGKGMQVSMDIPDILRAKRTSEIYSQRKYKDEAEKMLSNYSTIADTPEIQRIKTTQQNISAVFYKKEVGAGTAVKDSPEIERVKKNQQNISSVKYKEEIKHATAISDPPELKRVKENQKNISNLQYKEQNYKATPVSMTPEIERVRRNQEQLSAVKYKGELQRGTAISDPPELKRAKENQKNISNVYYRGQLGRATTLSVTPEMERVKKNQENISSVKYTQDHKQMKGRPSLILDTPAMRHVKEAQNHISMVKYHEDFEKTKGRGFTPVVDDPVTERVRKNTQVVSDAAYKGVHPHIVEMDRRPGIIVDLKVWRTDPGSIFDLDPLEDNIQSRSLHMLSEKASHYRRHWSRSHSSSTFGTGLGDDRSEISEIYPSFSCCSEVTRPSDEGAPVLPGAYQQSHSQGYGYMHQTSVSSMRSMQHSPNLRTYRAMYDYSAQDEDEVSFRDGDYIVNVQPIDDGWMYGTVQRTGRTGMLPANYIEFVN
inactive: [1] -0.025 | [2] -0.102 | [3] 0.018 | [4] -0.07 | [5] -0.094

NMT1 (UniProt P30419)
Sequence of UniProt P30419 (P30419 whole entry, looked up): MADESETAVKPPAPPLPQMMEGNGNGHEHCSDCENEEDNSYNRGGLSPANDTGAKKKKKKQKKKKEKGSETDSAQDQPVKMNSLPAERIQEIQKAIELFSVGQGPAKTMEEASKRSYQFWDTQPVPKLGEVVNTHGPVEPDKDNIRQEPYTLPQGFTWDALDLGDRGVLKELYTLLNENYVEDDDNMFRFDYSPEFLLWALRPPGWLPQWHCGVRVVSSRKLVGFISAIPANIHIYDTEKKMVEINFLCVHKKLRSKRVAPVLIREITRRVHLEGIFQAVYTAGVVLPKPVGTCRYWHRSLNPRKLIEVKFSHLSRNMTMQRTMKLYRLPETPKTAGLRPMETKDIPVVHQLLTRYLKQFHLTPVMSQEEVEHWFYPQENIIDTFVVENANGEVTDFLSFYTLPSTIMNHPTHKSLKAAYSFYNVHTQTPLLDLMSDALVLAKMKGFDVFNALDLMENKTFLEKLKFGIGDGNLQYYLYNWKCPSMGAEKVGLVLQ
inactive: [1] 0.004 | [2] 0.002 | [3] -0.002 | [4] 0.011 | [5] 0.004
